Laboratory results as given in PubChem BioAssay (NCATS).
Records with an inconclusive call do not appear. Active and inactive are the calls of the source. The call rests on the fitted dose curve; in most records, active means well fitted cell-killing curve with a large enough effect; inconclusive means small, poorly fitted or top-dose-only effect, or effect the other way; inactive means no such curve, though single readings can be large or run the other way.

What was measured:
[1] = Quantitative High-Throughput drug screen in 47 multiple myeloma cell lines against the NCATS MIPE library collection: FR4_PLB cell viability assay (AID 1918924; further: nearly all actives have a fitted effect of over 35% in size)
Summary of the method: (§1)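 Inhibition of cell viability is measured here. Each line was plated at 500 cells per well, treated with MIPE 4.0 drugs, kept 48 hours at 37C, then assayed for ATP content by CellTiter-Glo luminescence.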

[2] = Quantitative High-Throughput drug screen in 47 multiple myeloma cell lines against the NCATS MIPE library collection: Delta47_JCRB cell viability assay (AID 1918925; further: nearly all actives have a fitted effect of over 45% in size)
Summary of the method: (§2)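 CellTiter-Glo ATP luminescence gave viability after 48 h compound treatment at 37C of 500 multiple myeloma cells per well. Normalisation used DMSO-only wells as 100% and media-only wells as 0% viability; primary qHTS of approved and investigational drugs.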

[3] = Quantitative High-Throughput drug screen in 47 multiple myeloma cell lines against the NCATS MIPE library collection: EJM_DSMZ cell viability assay (AID 1918926; further: nearly all actives have a fitted effect of over 30% in size)
Summary of the method: as §2

[4] = Quantitative High-Throughput drug screen in 47 multiple myeloma cell lines against the NCATS MIPE library collection: ARP1_JJKsccF8 cell viability assay (AID 1918928; further: nearly all actives have a fitted effect of over 40% in size)
Summary of the method: (§3)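 Here, 48 h treatment with MIPE 4.0 agents at 37 °C preceded an ATP luminescence read. Plating density was 500 cells per well.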

[5] = Quantitative High-Throughput drug screen in 47 multiple myeloma cell lines against the NCATS MIPE library collection: Karpas417_ECACC cell viability assay (AID 1918961); conditions: Karpas417 myeloma viability, CellTiter-Glo ATP luminescence, 48 h; viability (% of DMSO): at 45.8 µM (top of the series)
Summary of the method: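 qHTS of the MIPE 4.0 collection: 500 myeloma cells/well, 48 h drug exposure at 37C in 5% CO2, then CellTiter-Glo for 5 min at room temperature before luminescence reading.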

[6] = Quantitative High-Throughput drug screen in 47 multiple myeloma cell lines against the NCATS MIPE library collection: KHM11_PLB cell viability assay (AID 1918962); further: nearly all actives have a fitted effect of over 35% in size
Summary of the method: as §1

[7] = Quantitative High-Throughput drug screen in 47 multiple myeloma cell lines against the NCATS MIPE library collection: ARD_JJKsccE7 cell viability assay (AID 1918929)
Summary of the method: as §2

[8] = Quantitative High-Throughput drug screen in 47 multiple myeloma cell lines against the NCATS MIPE library collection: Karpas620_DSMZ cell viability assay (AID 1918959); further: nearly all actives have a fitted effect of over 30% in size
Summary of the method: as §1

[9] = Quantitative High-Throughput drug screen in 47 multiple myeloma cell lines against the NCATS MIPE library collection: KMM1_JCRB cell viability assay (AID 1918960); further: nearly all actives have a fitted effect of over 30% in size
Summary of the method: as §3

[10] = Quantitative High-Throughput drug screen in 47 multiple myeloma cell lines against the NCATS MIPE library collection: AMO1_DSMZ cell viability assay (AID 1918927; further: nearly all actives have a fitted effect of over 30% in size)
Summary of the method: as §2

Measured: Potency
Potency means the concentration at half of the fitted maximal effect.

CNC(=O)c1c(F)cccc1Nc1nc(Nc2cc3c(cc2OC)CCN3C(=O)CN(C)C)nc2[nH]ccc12
inactive: [5]
active: [1] 10.5 µM | [2] 0.0526 µM | [3] 0.209 µM | [4] 5.26 µM | [6] 9.35 µM

CC1(C)O[C@@H]2C[C@@H]3[C@H]4C[C@@H](F)C5=CC(=O)C=C[C@]5(C)[C@@]4(F)[C@@H](O)C[C@]3(C)[C@]2(C(=O)CO)O1
active: [4] 0.0074 µM
inactive: [1] | [2] | [3] | [5] | [6]

COc1ccc(C=Cc2cc(OC)c(OC)c(OC)c2)cc1O
not listed: [4] | [5] | [10]
inactive: all other assays above

CC(=O)Nc1sc2c(c1-c1nc3ccccc3s1)CNC2
inactive: [9]
active: [1] 20.9 µM | [2] 16.6 µM | [3] 23.5 µM | [4] 11.8 µM | [6] 26.4 µM

COc1cccc2nc(-c3cccs3)nc(NN3C(=O)C=C(C)C3=O)c12
active: [1] 1.87 µM | [2] 0.0743 µM | [10] 0.0935 µM | [4] 0.0418 µM | [7] 1.66 µM | [8] 0.743 µM | [9] 0.118 µM | [5] 0.0526 µM | [6] 0.0526 µM

c1cc(-c2cnn3cc(-c4ccc(OCCN5CCCCC5)cc4)cnc23)ccn1
inactive: [7] | [8] | [9]
active: [1] 11.8 µM | [2] 2.09 µM | [3] 16.6 µM | [6] 1.48 µM

N#CCNC(=O)c1ccc(-c2ccnc(Nc3ccc(N4CCOCC4)cc3)n2)cc1
active: [1] 20.9 µM | [2] 9.35 µM | [3] 11.8 µM | [4] 16.6 µM | [6] 4.69 µM
inactive: [7] | [9]

COc1cc(=C2C=c3ccccc3=N2)[nH]c1=Cc1[nH]c(C)cc1C
active: [1] 1.18 µM | [2] 1.87 µM | [3] 6.62 µM | [4] 1.05 µM | [8] 7.43 µM | [5] 16.6 µM | [6] 0.418 µM

Cc1cc(CN2CCN(c3c(Br)cnc4nc(-c5ccc(N6CCN(C)CC6)cc5)[nH]c34)CC2)no1
active: [1] 18.7 µM | [2] 2.64 µM | [3] 6.62 µM | [6] 5.26 µM
inactive: [9] | [5]

O=C(Cc1ccc(-c2ccc(OCCN3CCOCC3)cc2)cn1)NCc1ccccc1
active: [1] 0.0093 µM | [2] 0.0264 µM | [3] 0.0662 µM | [7] 0.0166 µM | [8] 0.0042 µM | [9] 0.0118 µM | [6] 0.469 µM

CCn1nnc2c(N3CCOCC3)nc(-c3ccc(NC(=O)Nc4ccc(C(=O)N5CCN(C)CC5)cc4)cc3)nc21
active: [1] 0.0074 µM | [2] 0.0132 µM | [3] 0.469 µM | [4] 0.0662 µM | [7] 0.0372 µM | [6] 0.0059 µM

O=C1CCC[C@@H]2[C@H]3CCC[N+]4([O-])CCC[C@@H](CN12)[C@@H]34 (some centres undefined)
inactive: [1] | [2] | [10] | [7] | [8]

O=C(Nc1cn[nH]c1-c1nc2ccc(CN3CCOCC3)cc2[nH]1)NC1CC1
active: [1] 2.35 µM | [2] 1.48 µM | [7] 3.72 µM | [8] 5.26 µM | [9] 2.96 µM | [6] 1.48 µM

Cc1c(Cn2c(C)nc3c(C(=O)O)cc(N4CCOCC4)cc32)cccc1C(F)(F)F
inactive: [7] | [8]
active: [1] 5.9 µM | [2] 5.9 µM | [10] 14.8 µM

CN[C@H]1CCc2cc(OC)c(OC)c(OC)c2-c2ccc(OC)c(=O)cc21
inactive: [1]
active: [2] 0.001 µM | [4] 0.0015 µM | [5] 0.059 µM

Cc1nc(N)ncc1-c1nc(N2CCOCC2)c2sc(C(C)(C)O)cc2n1
active: [1] 8.33 µM | [2] 0.235 µM | [10] 1.32 µM | [4] 0.105 µM | [7] 0.0332 µM | [9] 0.332 µM | [6] 0.662 µM

Clc1cccc(-c2nnnn2Cc2cccnc2)c1Cl
not listed: [2] | [5]
inactive: all other assays above

Cn1cncc1[C@@](N)(c1ccc(Cl)cc1)c1ccc2c(c1)c(-c1cccc(Cl)c1)cc(=O)n2C
active: [1] 20.9 µM | [2] 6.62 µM | [10] 7.43 µM | [4] 0.469 µM | [8] 5.9 µM | [9] 9.35 µM

CC(C)c1ccc(Cn2ccc3c4c(N)nc(NC5CC5)nc4ccc32)cc1
active: [1] 4.18 µM | [2] 3.32 µM | [10] 0.935 µM | [4] 4.18 µM | [7] 3.32 µM | [8] 1.05 µM | [5] 10.5 µM | [6] 14.8 µM

Cc1c(NC(=O)OC[C@@H]2COCCN2)cn2ncnc(Nc3ccc4c(cnn4Cc4cccc(F)c4)c3)c12
active: [1] 1.32 µM | [2] 0.833 µM | [10] 3.32 µM | [7] 11.8 µM | [8] 18.7 µM

CNC(=O)CN1CCC(Oc2cc3c(Nc4cccc(Cl)c4F)ncnc3cc2OC)CC1
active: [1] 0.0264 µM | [2] 0.0187 µM | [4] 0.0372 µM | [7] 0.001 µM | [6] 0.0372 µM

COC(=O)Nc1nc2ccc(C(=O)c3ccc(F)cc3)cc2[nH]1
active: [1] 0.264 µM | [2] 0.418 µM | [10] 0.296 µM | [4] 0.418 µM | [7] 0.332 µM | [6] 0.264 µM

CCOc1cc2ncc(C#N)c(Nc3ccc(F)c(Cl)c3)c2cc1NC(=O)C=CCN(C)C
active: [1] 7.43 µM | [2] 6.62 µM | [4] 1.66 µM | [6] 20.9 µM

C[C@@H]1CN(CC(=O)Nc2ccc3c(c2)Cc2cccc(-c4cc(=O)cc(N5CCOCC5)o4)c2S3)C[C@H](C)O1
active: [1] 16.6 µM | [2] 2.64 µM | [10] 5.26 µM | [7] 18.7 µM | [9] 10.5 µM

CN(C1CCc2c(c3ccccc3n2CC(=O)O)C1)S(=O)(=O)c1ccc(F)cc1 (centres undefined)
active: [3] 11.8 µM | [10] 2.64 µM | [7] 5.26 µM | [8] 2.96 µM | [9] 2.35 µM | [5] 0.743 µM
inactive: [1]

COC(=O)C1=C(C)NC(C)=C(C(=O)OCCN2CCN(C(c3ccccc3)c3ccccc3)CC2)C1c1cccc([N+](=O)[O-])c1 (centres undefined)
inactive: [1] | [2] | [10] | [8] | [9] | [6]

Cc1cc(C(=O)N2CCN(c3cccc(Cl)c3)CC2)n(-c2ccccc2)n1
active: [1] 0.148 µM | [2] 0.833 µM | [7] 0.264 µM | [8] 0.0296 µM | [9] 0.187 µM | [6] 0.418 µM

CC(NCc1ccc2c(c1)nc(NC(=O)c1ccc(-c3cn[nH]c3)s1)n2CC(C)(C)O)C(C)(C)C (centres undefined)
active: [1] 0.372 µM | [2] 0.0833 µM | [10] 0.166 µM | [4] 0.418 µM | [7] 0.296 µM | [9] 0.235 µM | [6] 0.0935 µM
